For 7 sequences, binding signal results are on record in paper PMC8384837, “Expanding the binding specificity for RNA recognition by a PUF domain”.

Holding throughout (test): yeast three-hybrid, YBZ-1, SC-Leu-His + 0.5 mM 3-AT, 4 days
Common to all, as to conditions: tags: N-Gal4 AD-HA kept; label: inside an RPR1-promoter hybrid RNA with tandem MS2 sites; ssRNA

One experiment has as its target PUM1 PUF domain R1-KVS (Homo sapiens, UniProt Q14671 828-1176, S863K;R864V;Q867S). Summed up:
(§1)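 Repeat regions from input (SC-Leu) and selection (SC-Leu-His + 0.5 mM 3-AT) plates were PCR-amplified and Illumina-sequenced after four days of growth. The cells were strain YBZ-1 with a LexA–MS2 coat fusion and a HIS3 reporter, co-expressing Pumilio-1 PUF domain libraries and matching RNA elements from a centromeric plasmid. The interaction score is the log change in variant frequency from input to selection, taken in log2 with a pseudocount of 1 for absent variants.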

Another experiment has as its target PUM1 PUF domain R7-RSR (Homo sapiens, UniProt Q14671 828-1176, S1079R;N1080S;E1083R). Summed up:
as §1

For a further experiment, the target named is PUM1 PUF domain R5-EAE (Homo sapiens, UniProt Q14671 828-1176, C1007E;R1008A;Q1011E). Summed up:
as §1

The next experiment concerns the target PUM1 PUF domain R5-WHY (Homo sapiens, UniProt Q14671 828-1176, C1007W;R1008H;Q1011Y). Summed up:
as §1

In another experiment the target is T1, PUM1 PUF domain R6-LYV (Homo sapiens, UniProt Q14671 828-1176, N1043L;Q1047V).
T1 sequence: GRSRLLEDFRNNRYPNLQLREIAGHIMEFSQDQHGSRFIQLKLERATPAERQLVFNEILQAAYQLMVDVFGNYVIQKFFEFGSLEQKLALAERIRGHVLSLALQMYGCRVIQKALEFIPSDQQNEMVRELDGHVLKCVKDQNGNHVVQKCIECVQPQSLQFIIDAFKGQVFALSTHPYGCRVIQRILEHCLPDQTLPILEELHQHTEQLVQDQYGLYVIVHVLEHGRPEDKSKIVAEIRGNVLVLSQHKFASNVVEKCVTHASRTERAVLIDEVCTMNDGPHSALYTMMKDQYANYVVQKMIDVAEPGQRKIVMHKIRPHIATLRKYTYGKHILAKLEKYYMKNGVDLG
Summed up:
as §1

Another experiment concerns the target PUM1 PUF domain R8-KFA (Homo sapiens, UniProt Q14671 828-1176, N1122K;Y1123F;Q1126A). An outline of the steps:
as §1

The target in a further experiment is PUM1 PUF domain R5-LYG (Homo sapiens, UniProt Q14671 828-1176, C1007L;R1008Y;Q1011G). Summed up: as §1
The target of another experiment is T2, PUM1 PUF domain R6-CWR (Homo sapiens, UniProt Q14671 828-1176, N1043C;Y1044W;Q1047R).
T2 sequence: T1 sequence with L216C, Y217W, V220R
An outline of the steps: as §1

In the next experiment the target is PUM1 PUF domain R3-IFV (Homo sapiens, UniProt Q14671 828-1176, C935I;R936F;Q939V). An outline of the steps: as §1
For the next experiment, the target named is PUM1 PUF domain R3-DHV (Homo sapiens, UniProt Q14671 828-1176, C935D;R936H;Q939V). Summed up: as §1
The next experiment addresses PUM1 PUF domain R2-AYW (Homo sapiens, UniProt Q14671 828-1176, N899A;Q903W). Summed up:
as §1

A further experiment has as its target PUM1 PUF domain R3-RSW (Homo sapiens, UniProt Q14671 828-1176, C935R;R936S;Q939W). An outline of the steps:
as §1

The target of the next experiment is PUM1 PUF domain R3-TFG (Homo sapiens, UniProt Q14671 828-1176, C935T;R936F;Q939G). Summed up: as §1
The target in a further experiment is PUM1 PUF domain R3-VSK (Homo sapiens, UniProt Q14671 828-1176, C935V;R936S;Q939K). Summed up:
as §1

The next experiment addresses PUM1 PUF domain R3-RTI (Homo sapiens, UniProt Q14671 828-1176, C935R;R936T;Q939I). Summed up: as §1
The next experiment concerns the target PUM1 PUF domain R3-LFT (Homo sapiens, UniProt Q14671 828-1176, C935L;R936F;Q939T). An outline of the steps:
as §1

Substitutions are numbered along the chain they refer to.

On to “GGCUAGAACUAGUGGAUCCCCCGGCGCCCGGCGGCUCGAGCCCGGGUAAGUGUAAAUUGUCUGCAUGCCGCCGGGCGCCAUGCCUGCAGGUCGACUCUAGAAAACAUG”, for which the binding signal with PUM1 PUF domain R1-KVS is 4.64 log2 enrichment (interaction score).
With “GGCUAGAACUAGUGGAUCCCCCGGCGCCCGGCGGCUCGAGCCCGGGUAAGUUUAAAUAGUCUGCAUGCCGCCGGGCGCCAUGCCUGCAGGUCGACUCUAGAAAACAUG”, in the experiment with PUM1 PUF domain R7-RSR, the binding signal was 4.84 log2 enrichment (interaction score).
For the sequence “GGCUAGAACUAGUGGAUCCCCCGGCGCCCGGCGGCUCGAGCCCGGGUAAGUGUGAAUAGUCUGCAUGCCGCCGGGCGCCAUGCCUGCAGGUCGACUCUAGAAAACAUG”, the binding signal was 3.11 log2 enrichment (interaction score) with PUM1 PUF domain R5-EAE and 5.78 log2 enrichment (interaction score) with PUM1 PUF domain R5-WHY.
In the case of “GGCUAGAACUAGUGGAUCCCCCGGCGCCCGGCGGCUCGAGCCCGGGUAAGUGUAAAUAGUCUGCAUGCCGCCGGGCGCCAUGCCUGCAGGUCGACUCUAGAAAACAUG”, the binding signal in the experiment with PUM1 PUF domain R6-LYV was 2.81 log2 enrichment (interaction score); in the experiment with PUM1 PUF domain R8-KFA it was 4.75 log2 enrichment (interaction score); with PUM1 PUF domain R5-LYG, 3.46 log2 enrichment (interaction score); in the experiment with PUM1 PUF domain R6-CWR it was 5.42 log2 enrichment (interaction score); with PUM1 PUF domain R3-IFV it was 4.8 log2 enrichment (interaction score); with PUM1 PUF domain R3-DHV, 4.2 log2 enrichment (interaction score).
As to “GGCUAGAACUAGUGGAUCCCCCGGCGCCCGGCGGCUCGAGCCCGGGUAAGCGUAAAUAGUCUGCAUGCCGCCGGGCGCCAUGCCUGCAGGUCGACUCUAGAAAACAUG”, in the experiment with PUM1 PUF domain R8-KFA, the binding signal is 6.97 log2 enrichment (interaction score).
Regarding “GGCUAGAACUAGUGGAUCCCCCGGCGCCCGGCGGCUCGAGCCCGGGUAAGUGUAAAAAGUCUGCAUGCCGCCGGGCGCCAUGCCUGCAGGUCGACUCUAGAAAACAUG”, the binding signal in the experiment with PUM1 PUF domain R2-AYW was 3.05 log2 enrichment (interaction score).
As for “GGCUAGAACUAGUGGAUCCCCCGGCGCCCGGCGGCUCGAGCCCGGGUAAGUGUAAUUAGUCUGCAUGCCGCCGGGCGCCAUGCCUGCAGGUCGACUCUAGAAAACAUG”, the binding signal with PUM1 PUF domain R3-RSW is 3.81 log2 enrichment (interaction score); with PUM1 PUF domain R3-TFG, 2.64 log2 enrichment (interaction score); in the experiment with PUM1 PUF domain R3-VSK it was 3.36 log2 enrichment (interaction score); in the experiment with PUM1 PUF domain R3-RTI, 3.21 log2 enrichment (interaction score); in the experiment with PUM1 PUF domain R3-LFT, 5.16 log2 enrichment (interaction score); in the experiment with PUM1 PUF domain R3-IFV, 4.5 log2 enrichment (interaction score).
